# Compound activity: PubChem, National Center for Advancing Translational Sciences (NCATS)
# 12-LOX inh: blocks human arachidonate 12S-lipoxygenase; Potency, µM (titrated, usually from 108 µM), for the others: top-dose activity change, negative = inhibition, actives largely listed as inhibitors; purified 12hLO, xylenol orange hydroperoxide absorbance; hit rate 1.1% among 580,000; AID 1671190
# Target sequence (P18054 whole entry, looked up): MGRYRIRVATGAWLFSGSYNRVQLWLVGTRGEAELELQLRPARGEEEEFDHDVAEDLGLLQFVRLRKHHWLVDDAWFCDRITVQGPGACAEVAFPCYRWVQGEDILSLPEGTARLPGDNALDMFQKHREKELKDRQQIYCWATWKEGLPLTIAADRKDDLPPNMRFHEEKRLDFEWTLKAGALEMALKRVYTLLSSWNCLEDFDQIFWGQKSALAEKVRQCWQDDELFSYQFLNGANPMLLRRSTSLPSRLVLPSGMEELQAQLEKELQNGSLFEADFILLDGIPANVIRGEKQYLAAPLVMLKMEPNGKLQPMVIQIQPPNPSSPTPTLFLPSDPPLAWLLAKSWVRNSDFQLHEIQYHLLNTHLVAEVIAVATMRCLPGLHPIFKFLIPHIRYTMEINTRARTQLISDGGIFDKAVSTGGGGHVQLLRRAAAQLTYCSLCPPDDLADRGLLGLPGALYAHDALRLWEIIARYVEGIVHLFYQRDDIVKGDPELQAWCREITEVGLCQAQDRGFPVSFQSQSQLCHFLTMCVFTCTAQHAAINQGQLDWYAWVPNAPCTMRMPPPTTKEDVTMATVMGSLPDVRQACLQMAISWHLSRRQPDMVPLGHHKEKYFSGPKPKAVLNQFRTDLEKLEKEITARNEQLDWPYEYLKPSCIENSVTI
#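 Purified human 12hLO (150 nM final) in 25 mM Hepes, 0.01% Triton X-100, pH 7.0 was preincubated 15 min at room temperature with compound. Then 40 uM arachidonic acid was added, 30 min. Hydroperoxide was read by Fe-XO absorbance ratio 573/405 nm.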
# ELG1 repair inh: ELG1-dependent DNA repair inhibition. HEK293T ELG1-luciferase reporter, luminescence, 16 h; DNA damage induced by 5-fluorouridine. Potency, µM (top dose mostly 46.1 µM), for inactives: top-dose activity change, negative = inhibition, most hits filed as inhibitors. hit rate 2.3% among 330,000. AID 504467; also: nearly all actives have a fitted effect of over 55% in size
#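 Reporter activity after DNA damage by 5-fluorouridine is monitored. Compound-treated cells incubate 16 hr at 37 °C, then ONE-Glo is added for 30 min before luminescence reading.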
# VP16 counter: inhibits Gal4-VP16 luciferase reporter, ROR gamma counter-screen. AID 2546. Potency, µM (series often up to 53.6 µM), inactives show at the top dose activity, negative = inhibition, actives largely listed as inhibitors. hit rate 3.5% among 310,000. Drosophila S2 Gal4-VP16 UAS-luciferase, luminescence, 20 h;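 also: Gal4-VP16 expression switched on by copper sulfate through the metallothionein promoter; nearly all actives have a fitted effect of over 50% in size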
# TDP1 cell CPT: growth inhibition of DT40 Tdp1-/-;hTDP1 cells with camptothecin (screen for TDP1 inhibitors). chicken DT40 Tdp1-/-;hTDP1 cells + 20 nM CPT, ATP luminescence, 48 h. Potency, µM (doses to about 46.2 µM), without a hit: at the highest dose activity change, negative = growth inhibition, actives largely listed as inhibitors. hit rate 12% among 420,000; also: nearly all actives have a fitted effect of over 55% in size
#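 Cell growth measured by CellTiter-Glo luminescence after a minimum 48 h, 37 C compound exposure with 20 nM CPT in Tdp1-knockout DT40 cells stably expressing hTDP1, seeded 400/well; qHTS titration format.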
# TDP1 cell noCPT: qHTS for Inhibitors of human tyrosyl-DNA phosphodiesterase 1 (TDP1): qHTS in cells in absence of CPT | Potency, µM (titrated, usually from 46.2 µM), for inactives: top-dose activity change, negative = growth inhibition, most hits filed as inhibitors | DT40 Tdp1-/- hTDP1 cells, no CPT, ATP luminescence, 48 h | hit rate 15% among 420,000; also: nearly all actives have a fitted effect of over 55% in size
#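 No-CPT arm: Tdp1-/-;hTDP1 DT40 cells (400/well) plus compounds, incubated ≥48 hr at 37 °C. Readout CellTiter-Glo luminescence.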
# RORg inh: ROR gamma (mouse) transcription inhibition. Drosophila S2 Gal4-RORgamma UAS-luciferase reporter, 20 h. Potency, µM (doses to about 53.6 µM), without a hit: at the highest dose activity change, negative = inhibition, hits mostly inhibitors. hit rate 5.4% among 310,000. AID 2551; also: nearly all actives have a fitted effect of over 60% in size
#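 Luciferase reporter read in Schneider cells carrying Gal4-RORγ (mouse) and UAS-Photinus luciferase; cells given compound 1 h before 700 uM copper sulfate induction, then incubated 20 h at ambient temperature.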
# * marks the source's active call; other numbers are inactive results; ? = inconclusive; . = no result shown; [ ] = dose if it differs, or a comment. An excerpt weighted towards active compounds, which were near 15% of everything screened. Calls follow the shape of the dose curve; as a rule, active = well fitted curve in the direction sought with a large enough effect; inconclusive = small, poorly fitted or top-dose-only effect, or another doubt; inactive = no such curve, though single readings can be large; an effect the other way counts as inactive or inconclusive. % is scaled to controls: 0 for no effect and ±100 for the full control effect; potency is read from the fitted curve at half-maximal effect.
SMILES,12-LOX inh,ELG1 repair inh,VP16 counter,TDP1 cell CPT,TDP1 cell noCPT,RORg inh
CCOC(=O)Cc1csc(NC(=S)NC(=O)c2ccc([N+](=O)[O-])cc2)n1,?,6.0%,?,-27.0%,-6.8%,10µM*
O=C(Nc1ccccc1)c1ccc(CN2CCc3ccccc3C2)cc1,-7.0%,?,20.5%,-17.1%,-29.5%,36.6%
COc1ccc(-c2nnc(SCC(=O)NCc3ccco3)o2)cc1,-19.9%,26.1%,?,-28.1%,2.2%,0.562µM*
Cn1c(Nc2ccccc2)nc2cnc(-c3ccc(S(C)(=O)=O)cc3)cc21,-19.5%,.,.,.,.,.
CCCC1NC(=O)c2cccnc2-n2c1nc1ccc(C)cc1c2=O (configuration not stated),-6.1%,.,.,14.5%,-19.6%,.
CC(=O)N1CCCc2cc(S(=O)(=O)NCCC3=CCCCC3)ccc21,0.0%,-2.5%,?,10µM*,11.2µM*,27.9%
Cc1cc(N2CCN(c3ccc(C(F)(F)F)cc3[N+](=O)[O-])CC2)c2ccccc2n1,-22.6%,?,?,?,20.6µM*,-43.5%
COc1ccc(-c2ccc(C(=O)Nc3ccc(Cl)cc3)c3occc23)c(C)c1,-12.1%,.,.,?,?,.
COc1ccc(-c2nc3cc(C)ccn3c2NC(=O)c2ccccc2OC)cc1,-0.3%,-8.2%,-17.0%,?,?,3.5%
CCc1nnc2sc(-c3ccc(NC(=O)C(C)(C)C)cc3)nn12,9.1%,.,.,.,.,.
O=C(NCCc1ccccc1)C(=O)NC1CCCCC1,4.6%[57.4 µM],?,12.4%,-40.6%,-4.3%,-3.7%
Cc1ccc(C)c(N2N=C(C(=O)Nc3ccccc3N3CCOCC3)CCC2=O)c1,24.1%,14.6µM*,.,?,?,.
O=C(Nc1cccc(-c2nc3ncccc3o2)c1)c1sc2ccccc2c1Cl,6.0%,15.0%,-1.9%,10µM*,?,-13.5%
CCN(CC)CCCNC(=O)c1oc2c(c1C)-c1nn(Cc3ccc(Cl)cc3)cc1CC2,?,.,.,?,18.4µM*,.
O=C(Nc1cccc(-c2nc3ccccc3o2)c1)c1cccnc1,-16.0%,?,-7.7%,?,20.6µM*,3.7%
Cc1ccc(S(=O)(=O)N(CC(=O)NCCSc2ccc(Cl)cc2)c2cccc(Cl)c2)cc1,4.7%,.,.,?,20.6µM*,.
NNC(=O)c1cc(-c2ccccc2)sc1N,-23.9%,-2.0%,2.9%,-1.8%,-22.2%,-31.8%
Cc1ccc(S(=O)(=O)N2CCCN(S(=O)(=O)c3ccc(C(F)(F)F)cc3)CC2)cc1,-24.7%,?,-18.8%,-10.7%,-24.8%,-16.8%
CN(C(=O)/C=C/c1ccccc1)C1CCCCC1,0.0%,.,.,-2.0%,-21.8%,.
CN(C)S(=O)(=O)c1cccc(NC(=O)c2ccccc2SCC(=O)N2CCCC2)c1,?,.,.,-21.2%,?,.
O=C(c1ccc2c(c1)CCN2S(=O)(=O)c1ccc(Cl)cc1)N1CCN(c2ccccc2)CC1,-22.2%,.,.,11.6µM*,20.6µM*,.
CCCNC(=O)c1ccc(-c2nc3ccccc3s2)s1,0.0%,?,?,?,10.3µM*,11.2µM*
CC(C(=O)NC1CCN(Cc2ccccc2)CC1)N1Cc2ccccc2C1=O (configuration not stated),-24.6%,.,.,.,.,.
CCC(=O)Nc1cc(C(=O)OC(C(=O)c2ccc(C)c(C)c2)c2ccccc2)ccc1C (configuration not stated),-1.3%,-19.1%,-6.6%,18.4µM*,?,25.9%
COc1ccc(C2(C(=O)NCCC3CCN(C(=O)Nc4ccc(C)cc4)CC3)CC2)cc1,1.6%,.,.,.,.,.
SMILES,12-LOX inh,ELG1 repair inh,VP16 counter,TDP1 cell CPT,TDP1 cell noCPT,RORg inh
O=C(c1n[nH]c2ccccc12)N1CCC(OCCOc2cccnc2)CC1,-1.0%,.,.,.,.,.
COc1ccc(C(=O)c2cn(Cc3ccccc3F)c3ccc(F)cc3c2=O)cc1,-0.9%,.,.,?,20.6µM*,.
O[C@@H](CNC[C@H](O)[C@H]1CCc2cc(F)ccc2O1)[C@@H]1CCc2cc(F)ccc2O1,-0.4%[57.4 µM],.,.,6.68µM*,4.22µM*,.
Cc1ccc(-c2n[nH]c(=S)n2/N=C/c2c(C)[nH]n(-c3ccccc3)c2=O)cc1,?,-14.7%,-26.2%,-0.7%,?,10µM*
CN1/C(=C\C(=O)COC(=O)Cn2nnc(-c3ccccc3)n2)C(C)(C)c2ccccc21,-0.3%,-3.0%,28.2µM*,4.11µM*,3.66µM*,32.5%
Cc1ccc(-c2nnc(Nc3ccccc3)c3ccccc23)cc1S(=O)(=O)NCC1CCCO1 (configuration not stated),-15.3%,20.6µM*,?,25.9µM*,16.4µM*,39.4%
CCOC(=O)Nc1nc(-c2ccc(Cl)cc2Cl)cs1,-29.5%,?,10.2%,?,10.3µM*,4.9%
O=C(CSc1nnnn1C1CCCCC1)NC(c1ccccc1)c1cccs1 (configuration not stated),-3.1%,.,.,.,.,.
Cc1nc2ccc(NS(=O)(=O)c3ccc(F)cc3F)cc2s1,23.1%,0.2%,.,?,?,.
CCCN1C(=O)/C(=C/c2ccc(OCc3ccc(C(=O)O)cc3)c(OC)c2)NC1=S,?,.,.,9.8%,-27.4%,.
CCOC(=O)C1CCN(Cc2ccc(O)c3ncccc23)CC1,?,?,5.01µM*,4.61µM*,3.66µM*,2.82µM*
Oc1c(CN2CCN(c3ccccc3)CC2)cc(Br)c2cccnc12,-21.0%,?,0.891µM*,5.17µM*,3.26µM*,0.562µM*
COCCCNC(=O)C(=O)NN,17.4%,.,.,.,.,.
CC1CCN(C(=O)COC(=O)c2ccccc2C(=O)c2ccccc2)CC1,-2.3%,2.8%,.,?,?,.
CCOc1ccc(Cl)cc1S(=O)(=O)n1cnc2ccccc21,?,-16.9%,8.2%,6.31µM*,4.47µM*,2.3%
Cc1cc(N2CCN(C(=O)c3ccco3)CC2)n2ncc(-c3ccccc3)c2n1,?,?,?,23.1µM*,16.4µM*,?
O=C(Nc1ccc(-c2nc3ccccc3o2)cc1)c1ccc(Cl)c([N+](=O)[O-])c1,7.7%,.,.,.,.,.
Cc1cc(S(=O)(=O)N2CCOCC2)ccc1OCC(=O)Nc1ccccc1F,-14.3%,7.5%,-1.3%,2.3%,14.6%,-28.0%
